Source: PubChem BioAssay
Calls of active or inactive are those of the source. The rule behind the calls is not given here.

Assays:
[1] = test system: Botulinum neurotoxin type F light chain protease (Clostridium botulinum); assay: Botulinum neurotoxin type F light chain protease inhibition, multiplex microsphere flow cytometry, validation set (AID 588459); conditions: multiplex microsphere protease substrate cleavage assay, at 10 µM, active compounds read high
[2] = biological target: Botulinum neurotoxin type A (Clostridium botulinum) (UniProt P0DPI0); assay: BoNT/A light chain protease inhibitors, biochemical, multiplex microsphere flow cytometry, validation set (AID 588460); conditions: at 10 µM, active compounds read high
[3] = biological target: Lethal factor (Bacillus anthracis) (UniProt P15917); assay: Lethal factor protease inhibitors, Bacillus anthracis, multiplex microsphere cleavage assay, validation set (AID 588461); conditions: flow cytometry, at 10 µM, active compounds read high

Measured: inhibition

COC(=O)c1ccccc1NC(=O)NCc1ccccc1
inactive: [1] 2.7% | [2] 0.1% | [3] 0.8%

COc1cc(C(=O)Nc2cccc(-c3nnc(-c4ccco4)o3)c2)ccc1OC(C)=O
inactive: [1] 3.1% | [2] 2.1% | [3] 0.6%

CC(=O)C1=C(Nc2ccc(C)cc2)CC(C)(O)C(C(C)=O)C1c1ccco1 (configuration not stated)
inactive: [1] 1% | [2] 0% | [3] -2.3%

COc1ccc(N2C(=O)[C@@H]3[C@H](C2=O)[C@H]2c4ccccc4C=CN2[C@@H]3C(C)=O)cc1
inactive: [1] -2.1% | [2] -0.4% | [3] -16.8%

COc1cccc(=O)c2c(C)n(CC(=O)c3ccccc3)c(C)c12
inactive: [1] -4.4% | [2] 0.1% | [3] -9.8%

O=C(Oc1ccccc1)Oc1ccc2c(c1)oc(=O)c1ccccc12
inactive: [1] -1.6% | [2] -0.4% | [3] 0.9%

Cc1ccc2nc(NC3=NC(CC(=O)O)C(=O)N3)nc(C)c2c1 (configuration not stated)
inactive: [1] -1.7% | [2] -1% | [3] -4.8%

CCN(CC)C(=O)c1ccc(O)c(OC)c1
inactive: [1] -2.8% | [2] -0.4% | [3] -6.3%

O=C(OCCNC(=O)c1ccc2ccccc2n1)c1ccc(F)cc1
inactive: [1] 1.8% | [2] -0.7% | [3] 4.4%

CCOc1ccc(C(=O)N2CCCC2C(=O)O)cc1 (configuration not stated)
inactive: [1] -1.3% | [2] 0.5% | [3] 1.5%

CSCCC(NC(=O)OC(C)(C)C)C(=O)Oc1ccc2c(=O)c(-c3ccc4c(c3)OCCO4)coc2c1 (configuration not stated)
inactive: [1] -0.4% | [2] -0.4% | [3] -1.7%

Cc1cccc2c1CC(C)(C)N/C2=C\C(N)=O
inactive: [1] 1% | [2] 1% | [3] -3.4%

CN1CCCN=C1COC(=O)C(O)(c1ccccc1)C1CCCCC1 (configuration not stated)
inactive: [1] -1.4% | [2] -0.9% | [3] -4.7%

COc1ccc2[nH]c(C)c(CN3CCC(C)CC3)c(=O)c2c1
inactive: [1] -0.8% | [2] 0.1% | [3] -5.9%

O=C1CC(c2ccc(OCCCCCOc3ccc(C4CC(=O)NC4=O)cc3)cc2)C(=O)N1 (configuration not stated)
inactive: [1] 2.5% | [2] 1.1% | [3] 2.1%

C[N+]1(C2CCC3CCCC2C3O)CCCCC1 (configuration not stated)
inactive: [1] 1.7% | [2] 2.4% | [3] -3.7%

C=C(C)COc1ccc(-c2n[nH]c(C)c2-c2ccc(OC)cc2)c(O)c1
inactive: [1] -1.3% | [2] -0.9% | [3] 5.2%

COc1ccc(/C=C/C(=O)NC(=S)NN2CCCCC2c2cccnc2)cc1 (configuration not stated)
inactive: [1] 3.7% | [2] 1.8% | [3] -3.5%

O=C(Cc1ccc(Br)cc1)c1ccc(O)cc1O
inactive: [1] -3.5% | [2] -0.4% | [3] -5.4%

CC(=O)O[C@]1(C(C)=O)CC[C@H]2[C@@H]3C=C(Cl)C4=CC(=O)CC[C@]4(C)[C@H]3CC[C@@]21C
inactive: [1] -0.5% | [2] -3.3% | [3] -4.2%

COCc1cc(=O)[nH]c(/N=C(\N)Nc2ccc(Oc3ccccc3)cc2)n1
inactive: [1] 3.4% | [2] 0.1% | [3] 5.6%

CNc1nc(Nc2ccccc2)nc(OCC(F)(F)F)n1
inactive: [1] 0.2% | [2] 0.2% | [3] -2.5%

Cc1ccsc1C1NC(=O)c2ccccc2N1 (configuration not stated)
inactive: [1] -6.7% | [2] -1.3% | [3] -5.3%

COC(=O)c1sccc1NC(=O)Nc1ccccc1F
inactive: [1] -1.2% | [2] -1.3% | [3] 1.2%

COc1ccc(-c2cc(C(=O)N3CCOCC3)c3cc(C)ccc3n2)cc1
inactive: [1] -8.2% | [2] -2.6% | [3] 2.3%

S=C(NCc1ccccc1)NCc1cccc(CNC(=S)NCc2ccccc2)c1
inactive: [1] -0.9% | [2] 0.7% | [3] -2.4%

Clc1ccc2c(c1)CCc1cccnc1C2=C1CCNCC1
inactive: [1] -4.1% | [2] -0.7% | [3] 5.5%

COc1ccc(C2CC(c3ccc([N+](=O)[O-])cc3)=NN2C(=O)c2ccccc2)cc1OC (configuration not stated)
inactive: [1] 10.2% | [2] 7.9% | [3] 2.3%

COc1ccc2[nH]c3c(c2c1)CCn1c-3nc2ccccc2c1=O
inactive: [1] 7% | [2] 2.2% | [3] 4.4%
